Screening results: PubChem BioAssay, several laboratories
Hits are enriched below; roughly 2.3% of the tested compounds scored in any of these assays.
Bcl-xL primary – blocks human Bcl-xL binding to Bim BH3 peptide. Q07817. GST-Bcl-xL / FITC-Bim BH3 peptide fluorescence polarization. inhibition, % at 10.9 µM. hit rate 0.7% among 320,000. AID 2129;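 active means inhibition above the mean of all tested compounds plus 3 SD, cutoff set per campaign, cut at about 30% in these data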;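 further: 0% = DMSO wells and 100% = unlabeled Bim-BH3 peptide competitor; inhibitors lower millipolarization by displacing the labeled peptide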
Mcl1 Bid PPI – disrupts binding of human Mcl-1 to Bid peptide; TR-FRET Mcl-1/Bid-Dy647 peptide binding, 1536-well; inhibition, % at 21.7 µM; hit rate 0.97% among 220,000; AID 1021;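 active means compounds that cut the binding signal by more than half at the single screening dose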;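 further: His-tagged Mcl-1 with europium anti-His antibody binding Bid BH3 peptide; 0% = Mcl-1 plus peptide wells and 100% = peptide-only wells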
Target sequence (Q07820 whole entry, looked up): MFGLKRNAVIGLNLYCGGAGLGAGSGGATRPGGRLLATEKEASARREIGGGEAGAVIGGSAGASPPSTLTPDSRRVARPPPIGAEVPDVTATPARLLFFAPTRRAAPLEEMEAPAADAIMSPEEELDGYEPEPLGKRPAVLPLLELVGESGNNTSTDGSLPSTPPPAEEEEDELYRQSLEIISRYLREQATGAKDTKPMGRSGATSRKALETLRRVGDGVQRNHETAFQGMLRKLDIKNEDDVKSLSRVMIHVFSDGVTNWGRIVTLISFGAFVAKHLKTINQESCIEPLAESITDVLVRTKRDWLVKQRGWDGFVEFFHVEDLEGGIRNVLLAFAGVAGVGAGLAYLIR
GLD-1 RNA inh – GLD-1-TGE RNA interaction inhibition (C. elegans); Q17339; inhibition, % at 5.96 µM; purified GLD-1 + fluorescein TGE RNA, fluorescence polarization; hit rate 0.44% among 320,000;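 active means percent inhibition above a per-plate cutoff, the plate mean of test compounds plus 3 SD, cut at about 30% in these data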;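 further: 0% = DMSO wells with GLD-1 and probe and 100% = wells lacking GLD-1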
Mcl1 Noxa PPI – Mcl-1/Noxa interaction inhibition; inhibition, % at 21.7 µM; hit rate 1.5% among 220,000; Q07820; AID 1022; TR-FRET Mcl-1/Noxa peptide binding, 2 h;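 active means compounds that cut the protein-peptide binding signal by more than 50% relative to plate controls in a single-dose test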;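 further: His-tagged Mcl-1 with rhodamine Noxa BH3 peptide and terbium anti-His antibody; 0% = Mcl-1 plus Noxa peptide wells and 100% = peptide-only wells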
Bim-Mcl-1 – inhibitors of Bim-Mcl-1 interaction, human | Q07820 | Bead-based flow cytometry, Bim peptide-Mcl-1 binding | inhibition, % at 10 µM | hit rate 0.1% among 190,000 | AID 1009; in the data active means inhibition above about 40%;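 further: 0% = no compound tracer wells and 100% = peptide blocker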
MCL1 BIM primary – MCL1-BIM-BH3 interaction inhibition (human) | GST-MCL1 / FITC-Bim-BH3 fluorescence polarization | inhibition, % at 10.9 µM | hit rate 0.68% among 320,000;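 active means inhibition above the mean inhibition of all tested compounds plus 3 SD, set per campaign, cut at about 40% in these data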;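 further: 0% = DMSO wells and 100% = unlabeled Bim-BH3 peptide control; higher means more loss of mP so more displacement of Bim peptide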
GLD-1 TGE cf – GLD-1 TGE RNA interaction inhibition, confirmation | shares compounds with GLD-1 RNA inh | GLD-1/FL-TGE RNA fluorescence polarization, biochemical | inhibition, % at 5.96 µM | hit rate 10% among 550 | AID 2459;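 active means average inhibition across triplicates above the hit cutoff set in the primary screen, cut at about 32% in these data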;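 further: 0% = GLD-1 with RNA probe and DMSO and 100% = wells lacking GLD-1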
Starred values were filed as active, the others as inactive; · = not tested or not shown.

SMILES	Bcl-xL primary	Mcl1 Bid PPI	GLD-1 RNA inh	Mcl1 Noxa PPI	Bim-Mcl-1	MCL1 BIM primary	GLD-1 TGE cf
C[C@H](NC(=O)[C@H]1N2C(=O)c3ccccc3C2SC1(C)C)C(=O)N1CCCCC1 (stereo not given in full)	5	·	5	·	·	8	·
Cc1cc(S(=O)(=O)N2CCCCC2CCNC(=O)C(=O)NCC2CCCO2)ccc1F (stereo not given)	9	·	8	·	·	7	·
Fc1ccc(N2CN(Cc3cccnc3)CNC2=S)cc1	10	-31	1	11	·	10	·
Cc1ccc2ccc(C(Nc3ccccn3)c3ccccc3)c(O)c2n1 (stereo not given)	9	-35	-2	7	-2	8	·
Cc1ccc(C(=O)OCC(=O)NNC(=O)c2ccccc2)c(O)c1	-1	·	7	·	·	-4	·
COC(=O)c1cc(C(=O)NNC(=O)c2ccc3c(c2)OCO3)cc([N+](=O)[O-])c1	-3	·	1	·	·	-1	·
CN(CC(=O)Nc1ccc(F)cc1)C(=O)Cn1cnc2ccc(Cl)cc2c1=O	-6	·	3	·	·	1	·
Cc1noc(C)c1S(=O)(=O)N(CC(=O)NCCc1ccccc1)c1ccc(C(C)C)cc1	5	·	48*	·	·	1	1
COc1cccc(OCCNc2cc(N3CCCCC3)ccc2[N+](=O)[O-])c1	4	-32	59*	12	1	3	-3
CCN(CC)S(=O)(=O)c1ccc(N2CCCC2)c(NS(=O)(=O)c2ccc(F)cc2)c1	5	-34	34*	23	0	12	57*
CCC(C)Nc1nc(OC(C(F)(F)F)C(F)(F)F)nc(OC(C(F)(F)F)C(F)(F)F)n1 (stereo not given)	-3	6	36*	14	2	-1	-2
CSCCC(NC(=O)COc1ccccc1)C(=O)NCC1COc2ccccc2O1 (stereo not given)	-3	·	-6	·	·	-2	·
COc1ccc(OC)c(-c2cc(C(=O)Nc3ccccc3C(N)=O)c3ccccc3n2)c1	5	·	34*	·	·	1	-2
Cc1cnc(NC(=O)Cc2ccc(S(=O)(=O)N3CCOCC3)s2)s1	·	·	48*	·	·	·	-5
CC#CC[N+](C)(C)CCCCCCCCCC	3	1	-2	-19	·	-7	·
